# Tested on: HepG2
# Experiment: GSK_TCMDC: Percent inhibition of human HepG2 cell line. Test compounds present at 10uM.
# Type: functional
row,SMILES,Inhibition [%]
1,CNC(=O)c1ccccc1Nc1nc(Nc2cccc(CS(C)(=O)=O)c2)ncc1C.O=CO,74
2,C=Cc1sc(CNCCCNc2cc(=O)c3ccccc3[nH]2)c(C)c1Br,0
3,Br.CCCC1N=C(N)N=C(N)N1c1ccc(OC)cc1 (stereo not given),0
4,CCNc1cc(C(=O)N[C@@H](Cc2ccccc2)[C@H](O)CNC2(CCC(C)C)CC2)cc(N2CCCCS2(=O)=O)c1.Cl,6
5,COc1ccc2nccc(N3CCCN(CCNCc4ccc5c(n4)NC(=O)CS5)CC3)c2n1.Cl,8
6,O=c1cc(NCCC2CC=CCN2Cc2ccc(Cl)c(Cl)c2)[nH]c2ccccc12 (stereo not given),7
7,O=C(CC(=O)C(F)(F)F)c1ccccc1[N+](=O)[O-],65
8,CCOc1ccc2c(=NN=Cc3cccc(Cl)c3)cc(C)[nH]c2c1,0
9,COc1ccc(Nc2nccc(N3CCC(NC(=O)c4cccc(NC(C)=O)c4)C3)n2)cc1 (stereo not given),0
10,Cc1cc(Cl)c(Cl)cc1NC(=O)Nc1cccc(C(F)(F)F)c1,1
11,Cc1cccc2c(/C=C/C(=O)NC3CCC(CCN4CCc5ccc(C#N)cc5CC4)CC3)c[nH]c12.Cl (stereo not given),18
12,CCCC(N)C(=O)NC1CCN(c2c(F)c(N)c3c(=O)c(C(=O)O)cn4c3c2Oc2ccccc2-4)C1.Cl (stereo not given),66
13,CC(C)CN(c1nc(C(=O)NNC(=O)[C@H](CC2CC2)NC(=O)c2cc3cc(OCCN4CCCCC4)ccc3o2)cs1)C1CC1,2
14,CCc1ccc(OCc2ccccc2C(=O)Nc2ccc3nc(C)cc(N)c3c2)cc1.Cl,98
15,CCc1ccc(O)c(-c2cc(C(=O)Nc3ccc(OC)c(Cl)c3)[nH]n2)c1,15
16,CCOC(=O)NC1=NC(C)(C)N(OCCCOc2ccc(C)cc2C)C(NC(=O)OCC)=N1,63
17,CN1CCC(C(=O)N(Cc2ccc(-c3ccc(CNCCc4ccc(S(C)(=O)=O)cc4)cn3)cc2)C2Cc3ccccc3C2)CC1.O=C(O)C(F)(F)F,21
18,COc1ccc2[nH]ccc(=NN=Cc3ccc(F)cc3)c2c1,2
19,CC(=O)c1ccc(Nc2c(C(N)=O)cnc3cc(-c4c(C)noc4C)ccc23)cc1,0
20,Cc1cc(NCCc2ccccc2)nc(NC(=N)Nc2ccc(Cl)cc2)n1,7

row,SMILES,Inhibition [%]
1,Cc1ccc(/C=C/C(=O)N2CCC(CCN3CCC(c4c[nH]c5ccccc45)CC3)CC2)cc1C,50
2,CCC1CCCCN1S(=O)(=O)c1ccc(OC)c(N2CCN(C(=O)C(Cl)(Cl)Cl)CC2)c1 (stereo not given),9
3,COC(=O)c1ccc2nc(-c3cc(OC)c(O)c(C(=O)NC4CCN(Cc5ccccc5)CC4)c3)[nH]c2c1,8
4,O=C(Nc1cccc(N2CCC(NCc3cccnc3)CC2)c1)c1cccc(C(F)(F)F)c1,26
5,CCCC(C)NC[C@@H](O)[C@H](Cc1ccccc1)NC(=O)c1cc(NCC)cc(N2CCCCS2(=O)=O)c1.Cl (stereo not given in full),0
6,CC(=O)N[C@H](C(=O)Nc1ccc(-c2cccc(-c3nc4cccc(C)c4[nH]3)c2)cc1)C(C)C,9
7,CC(C)(C)Oc1ccc(CC2NC3(C(=O)N(Cc4ccc(C(C)(C)C)cc4)c4ccccc43)C3C(=O)N(c4ccc(Br)cc4)C(=O)C23)cc1 (stereo not given),24
8,Cl.O=C(NCc1ccc(C(=O)N2CCC(N3CCCCC3)CC2)cc1)c1cc(-c2cccc(C(F)(F)F)c2)ccc1O,0
9,Cc1cccc2nc(-c3cccc(-c4cccc(CNCCCN5CCCC5=O)c4)c3)[nH]c12.O=C(O)C(F)(F)F,9
10,Cc1nc(N2CCC(C)CC2)c2c3c(sc2n1)CCCC3,13
11,Cc1cc(Nc2ccncc2)n2nc(C)c(-c3ccccc3Cl)c2n1,2
12,COc1ccc(NC(=O)[C@H](CC(C)C)Nc2cc(C)nc(NCCc3ccccc3)n2)cc1.O=C(O)C(F)(F)F,13
13,Cc1ccccc1C1CCN(C2CCC(NC(=O)C3=Cc4ccccc4OC3)CC2)CC1 (stereo not given),26
14,Clc1ccc(CNCCCCCCNCc2ccc(Cl)cc2)cc1.O=C(O)c1ccc2ccccc2c1O,53
15,Cc1ccc(NC(=O)c2ccc3ncccc3c2)cc1OC1CCN(CCC(C)C)CC1.O=C(O)C(F)(F)F,2
16,COc1ccc2nccc([C@@H](O)CN3CCC(NS(=O)(=O)c4cc(Br)c(Br)s4)CC3)c2c1,14
17,COc1cc2nc(NCCc3ccccc3)nc(NC(C)c3ccccc3)c2cc1OC (stereo not given),9
18,Clc1ccc(-c2cnc3ccc(NCCc4cccnc4)nn23)cc1,34
19,O=C(Nc1ccc([N+](=O)[O-])cc1)Nc1cc(C(F)(F)F)ccc1F,8
20,CCC(CC)(Cc1ccccc1)NC(=O)[C@H](CC1CCCCC1)Nc1ccc(C#N)c2ccccc12.O=C(O)C(F)(F)F,4

# Reference: ChEMBL document CHEMBL1157539, “Thousands of chemical starting points for antimalarial lead identification” (Nature, 2010)
